Assay results taken from the supplement of paper PMC9492666.
Counter-ions that a name gives are not always drawn.

Test system: MDA-MB-231
Experiment: relative cell viability, compound + RSL3, vs DMSO (fraction of DMSO control); higher = less growth inhibition
Details: 72 h
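Further: breast cancer cell viability read out with the CCK-8 kit after co-treatment of each compound with the ferroptosis inducer RSL3.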

| Compound | relative cell viability |
| --- | --- |
| O=C(OC(C(F)(F)F)C(F)(F)F)N1CCN(Cc2ccc(C(F)(F)F)cc2N2CCCC2)CC1 + COC(=O)c1ccc([C@H]2c3[nH]c4ccccc4c3C[C@H](C(=O)OC)N2C(=O)CCl)cc1 [RSL3] | 0.613 |
| COc1ccc(C2(CNC(=O)c3ccc(NC(=O)c4ccco4)cc3)CCOCC2)cc1 + COC(=O)c1ccc([C@H]2c3[nH]c4ccccc4c3C[C@H](C(=O)OC)N2C(=O)CCl)cc1 [RSL3] | 0.49 |
| CC(C)=CCC[C@](C)(O)[C@H]1CC[C@]2(C)[C@@H]1[C@H](O)C[C@@H]1[C@@]3(C)CC[C@H](O)C(C)(C)[C@@H]3[C@@H](O)C[C@]12C [(20S)-Protopanaxatriol] + COC(=O)c1ccc([C@H]2c3[nH]c4ccccc4c3C[C@H](C(=O)OC)N2C(=O)CCl)cc1 [RSL3] | 0.672 |
| CNC(=O)c1cccc(NC(=O)N2CCC(Oc3ccccc3Cl)CC2)c1 + COC(=O)c1ccc([C@H]2c3[nH]c4ccccc4c3C[C@H](C(=O)OC)N2C(=O)CCl)cc1 [RSL3] | 0.683 |
| O=C(O)c1ccnc(N2CC(O)(c3ccc(OCc4c(-c5c(Cl)cccc5Cl)noc4C4CC4)cc3Cl)C2)c1 [Cilofexor] + COC(=O)c1ccc([C@H]2c3[nH]c4ccccc4c3C[C@H](C(=O)OC)N2C(=O)CCl)cc1 [RSL3] | 0.568 |
| Cc1cc(N2C[C@@H](C)N[C@@H](C)C2)ncc1-c1ccc(-c2nc3c(ccn3C)c(=O)[nH]2)cc1 + COC(=O)c1ccc([C@H]2c3[nH]c4ccccc4c3C[C@H](C(=O)OC)N2C(=O)CCl)cc1 [RSL3] | 0.682 |
| CCCCCCCCCCCCC/C=C/[C@@H](O)[C@@H](N)CO + COC(=O)c1ccc([C@H]2c3[nH]c4ccccc4c3C[C@H](C(=O)OC)N2C(=O)CCl)cc1 [RSL3] | 0.167 |
| Cc1ccc(Oc2nc3cc(-c4ccc(-c5ccccc5)cc4)c(Cl)cc3[nH]2)cc1C(=O)O + COC(=O)c1ccc([C@H]2c3[nH]c4ccccc4c3C[C@H](C(=O)OC)N2C(=O)CCl)cc1 [RSL3] | 0.6 |
| CCCCCCCCCCCCCCOc1ccc(C(=O)OCC(=O)N(C)CC(=O)OCC)o1 [Olumacostat Glasaretil] + COC(=O)c1ccc([C@H]2c3[nH]c4ccccc4c3C[C@H](C(=O)OC)N2C(=O)CCl)cc1 [RSL3] | 0.278 |
| C/C=C(\CC[C@@H](C)[C@H]1CC[C@H]2[C@@H]3CC=C4C[C@@H](O)CC[C@]4(C)[C@H]3CC[C@]12C)C(C)C [Fucosterol] + COC(=O)c1ccc([C@H]2c3[nH]c4ccccc4c3C[C@H](C(=O)OC)N2C(=O)CCl)cc1 [RSL3] | 0.694 |
| O=C(O)c1cc2c(Cl)c(N3CCN(S(=O)(=O)c4c(Cl)cccc4Cl)CC3)ccc2o1 [Vonafexor] + COC(=O)c1ccc([C@H]2c3[nH]c4ccccc4c3C[C@H](C(=O)OC)N2C(=O)CCl)cc1 [RSL3] | 0.745 |
| CN1CCN(c2ccc(/C=C(\C#N)c3ccccc3Br)cc2)CC1 [DG172 (dihydrochloride)] + COC(=O)c1ccc([C@H]2c3[nH]c4ccccc4c3C[C@H](C(=O)OC)N2C(=O)CCl)cc1 [RSL3] | 0.61 |
| CC1(C)C[C@H]2C3=CC[C@@H]4[C@@]5(C)CC[C@H](O)[C@@](C)(CO)[C@@H]5CC[C@@]4(C)[C@]3(C)C[C@H](O)[C@@]2(CO)[C@@H](O)[C@@H]1O [Gymnemagenin] + COC(=O)c1ccc([C@H]2c3[nH]c4ccccc4c3C[C@H](C(=O)OC)N2C(=O)CCl)cc1 [RSL3] | 0.657 |
| CC(C)(Oc1ccc(C(=O)c2ccc(Cl)cc2)cc1)C(=O)O [Fenofibric acid] + COC(=O)c1ccc([C@H]2c3[nH]c4ccccc4c3C[C@H](C(=O)OC)N2C(=O)CCl)cc1 [RSL3] | 0.535 |
| C[C@@H]1O[C@@H](O[C@H]2[C@H](Oc3cc(O)c4c(c3)O[C@H](c3ccc(O)cc3)CC4=O)O[C@H](CO)[C@@H](O)[C@@H]2O)[C@H](O)[C@H](O)[C@H]1O [Naringin] + COC(=O)c1ccc([C@H]2c3[nH]c4ccccc4c3C[C@H](C(=O)OC)N2C(=O)CCl)cc1 [RSL3] | 0.658 |
| COc1cccc(-n2c(=O)[nH]c3cc(Cl)n(-c4ccc(-c5cccc(OC)c5O)cc4)c3c2=O)c1 + COC(=O)c1ccc([C@H]2c3[nH]c4ccccc4c3C[C@H](C(=O)OC)N2C(=O)CCl)cc1 [RSL3] | 0.572 |
